# Test results reported in PubChem BioAssay (EPA / NIEHS).
# “And” between values parts separate entries of the source, which are not always exact repeats. Equal entries are not always repeated. Records with an inconclusive call do not appear. The source made the active and inactive calls. How the source made its calls: active means hit-call score of the fitted dose curve at least 0.9, where 1 is the maximum; inconclusive means response in the unintended direction; inactive means score below 0.9.
# Tests used:
# [1] = ACEA_AR_agonist_AUC_viability: ACEA Biosciences xCELLigence Real-Time Cell Analysis on Androgen Receptor Agonism for Viability (AID 2283775)
# Procedure, shortened: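 22Rv1 cells; impedance growth kinetics; 8-pt 1:4 dilutions from 100 uM top final, ≤0.5% DMSO; n = 2; 80 h read; AUC viability, loss-of-signal vs DMSO.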
# [2] = ACEA_AR_antagonist_AUC_viability: ACEA Biosciences xCELLigence Real-Time Cell Analysis on Androgen Receptor Antagonism for Viability (AID 2283776);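 further: 22Rv1 human prostate cancer cells growing on impedance electrode plates; area under impedance growth curve at 80 h after dosing as viability; hits lower the growth signal relative to DMSO meaning cytotoxicity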
# Procedure, shortened: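 Real-time electrical impedance tracks 22Rv1 proliferation after continuous compound exposure (top 100 uM final, 1:4 steps, 8 concentrations). The 80 h area-under-curve serves as the cytotoxicity readout relative to DMSO.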
# [3] = ACEA_ER_AUC_viability: ACEA Biosciences xCELLigence Real-Time Cell Analysis on Estrogen Receptor Agonism for Viability (AID 2283782);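 further: hit means loss of impedance signal meaning reduced cell growth or viability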
# Procedure, shortened: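 Continuous-exposure impedance cell analysis uses T-47D cells in charcoal-stripped serum, eight 1:4 dilutions topping at 100 uM final, biological duplicate. Area under the growth curve at 80 h is fitted against DMSO baseline.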
# AR (gene 367) [4] = biological target: AR (gene 367) (UniProt P10275); assay: ACEA_AR_agonist_80hr: ACEA Biosciences xCELLigence Real-Time Cell Analysis on Androgen Receptor Agonism for Proliferation (AID 2283783);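 further: hits increase impedance growth signal above DMSO baseline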
# AR (gene 367), sequence (P10275 whole entry, looked up): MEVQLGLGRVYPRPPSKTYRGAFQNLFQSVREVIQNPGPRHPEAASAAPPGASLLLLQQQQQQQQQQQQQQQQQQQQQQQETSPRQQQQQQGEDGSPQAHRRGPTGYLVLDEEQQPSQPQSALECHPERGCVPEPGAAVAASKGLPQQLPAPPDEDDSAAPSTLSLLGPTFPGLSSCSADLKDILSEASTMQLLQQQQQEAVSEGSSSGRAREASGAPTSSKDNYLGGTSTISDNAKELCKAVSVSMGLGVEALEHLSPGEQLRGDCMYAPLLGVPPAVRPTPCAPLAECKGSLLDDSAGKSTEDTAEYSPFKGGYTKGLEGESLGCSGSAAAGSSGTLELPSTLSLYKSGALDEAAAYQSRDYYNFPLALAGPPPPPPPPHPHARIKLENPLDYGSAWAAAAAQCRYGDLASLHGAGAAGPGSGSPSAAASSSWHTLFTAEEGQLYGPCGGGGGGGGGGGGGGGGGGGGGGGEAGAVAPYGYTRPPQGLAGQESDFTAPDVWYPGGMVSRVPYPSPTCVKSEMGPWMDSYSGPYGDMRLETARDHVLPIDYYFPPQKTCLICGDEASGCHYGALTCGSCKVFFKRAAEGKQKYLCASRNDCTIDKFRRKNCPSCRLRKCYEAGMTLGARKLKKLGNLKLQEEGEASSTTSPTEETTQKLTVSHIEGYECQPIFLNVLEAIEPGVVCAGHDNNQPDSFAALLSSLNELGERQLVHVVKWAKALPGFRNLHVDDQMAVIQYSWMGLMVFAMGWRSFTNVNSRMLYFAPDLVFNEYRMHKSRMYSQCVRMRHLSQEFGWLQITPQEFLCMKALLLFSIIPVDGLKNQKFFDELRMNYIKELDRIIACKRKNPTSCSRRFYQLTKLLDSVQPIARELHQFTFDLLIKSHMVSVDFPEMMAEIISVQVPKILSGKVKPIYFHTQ
# Procedure, shortened: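 Real-time cell-growth kinetics were recorded by electrode impedance in 22Rv1 cells exposed to test chemicals up to 100 uM final; the 80 h timepoint served as the readout, fitted upward relative to DMSO controls, in biological duplicate.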
# AR (gene 367) [5] = biological target: AR (gene 367) (UniProt P10275); assay: ACEA_AR_antagonist_80hr: ACEA Biosciences xCELLigence Real-Time Cell Analysis on Androgen Receptor Antagonism for Proliferation (AID 2283787);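 further: 22Rv1 human prostate cancer cells with growth followed by electrical impedance; hits lower the impedance growth signal relative to DMSO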
# Procedure, shortened: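 Using 22Rv1 cells held in assay medium, we dosed compounds (100 uM maximum final, 1:4 serial, eight points, 0.5% DMSO at top) and recorded cell-electrode impedance; the 80 hr timepoint was analyzed against DMSO.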
# [6] = ATG_M_06_XSP2: Attagene TRANS-FACTORIAL Multi-Species (XSP2) HepG2 Assay for M06 Transcription Factor (Internal Marker) (AID 2283811);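 further: internal background marker reporter mRNA measured by RT-PCR and capillary electrophoresis; hits are increases in signal above the DMSO baseline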
# Procedure, shortened: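 Cells of the human liver line HepG2 carried transfected reporter transcription units and were treated for 24 h. Induced reporter transcripts were detected by fluorescence after RT-PCR and capillary electrophoresis, with activity fitted in the gain direction against DMSO.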
# [7] = system: turtle Estrogen Receptor (ERa), gene 101933533; assay: ATG_trERa_XSP2: Attagene TRANS-FACTORIAL Multi-Species (XSP2) HepG2 Assay for turtle Estrogen Receptor (ERa) (AID 2283812);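 further: actives raise reporter signal above DMSO so AC50 reflects agonist activity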
# Procedure, shortened: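 Readout is reporter mRNA quantified by RT-PCR with capillary electrophoresis after 24 h compound exposure, increase relative to DMSO. Uses transiently transfected human HepG2 liver cells carrying a chimeric turtle ERa-Gal4 receptor driving GAL4-UAS reporters.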
smiles,measurement,setting,value
OC[C@@H](O)[C@@H](O)[C@H](O)[C@@H](O)CO,outcome,[1],inactive
same,outcome,[2],inactive
same,outcome,[3],inactive
CC(C)c1ccccc1N,AC50,[3],50 µM (active)
COC(=O)C1CCC(C(=O)OC)CC1 (stereo unspecified),outcome,[1],inactive
same,outcome,[2],inactive
same,outcome,[3],inactive
OCC(F)(F)C(F)(F)C(F)(F)F,outcome,[3],inactive
CN(C)Cc1ccccc1O,outcome,[2],inactive
same,outcome,AR (gene 367) [4],inactive
same,outcome,AR (gene 367) [5],inactive
O=C(O)C(F)(F)C(F)(F)C(F)(F)F,outcome,[3],inactive
c1ccc(B(c2ccccc2)c2ccccc2)cc1,outcome,[1],inactive
same,outcome,[2],inactive
same,outcome,[6],inactive
same,AC50,[7],4.9 µM (active) and 7.88 µM (active)
CC(Cc1ccc(O)c(O)c1)C(C)Cc1ccc(O)c(O)c1 (stereo unspecified),outcome,[1],inactive
same,outcome,[2],inactive
same,AC50,[3],27.6 µM (active)
Cc1ccc(S(=O)(=O)OCC(F)(F)C(F)(F)C(F)(F)C(F)(F)C(F)(F)C(F)F)cc1,AC50,[3],0.00308 µM (active)
O=C(O)C(F)(F)C(F)(F)C(F)(F)C(F)(F)C(F)(F)C(F)(F)C(F)(F)C(F)(F)Cl,AC50,[3],119 µM (active)
FC1CC(F)(F)C(F)(F)C1(F)F (stereo unspecified),outcome,[3],inactive
C=C(C)C(=O)OCC(F)(F)C(F)(F)C(F)(F)F,outcome,[3],inactive
COC(=O)CCC(F)(F)C(F)(F)C(F)(F)C(F)(F)F,outcome,[3],inactive
[Co],outcome,[1],inactive
same,outcome,[3],inactive
Nc1ccc([N+](=O)[O-])cc1O,outcome,[3],inactive
CC(C)OC(=O)c1ccccc1C(=O)OC(C)C,outcome,[1],inactive
same,outcome,[2],inactive
same,outcome,[3],inactive
CCCCCCOC(=O)c1ccccc1O,outcome,[1],inactive
same,outcome,[2],inactive
same,outcome,[3],inactive
same,outcome,AR (gene 367) [5],inactive
OCC(F)(F)C(F)(F)C(F)(F)C(F)(F)C(F)(F)C(F)F,outcome,[3],inactive
CCCCCCCCCCCCCCCC[N+](C)(C)Cc1ccccc1,AC50,[3],3.4 µM (active)
